The source of these data is PubChem BioAssay (EPA / NIEHS).

Results filed as inconclusive are left out. The source made the active and inactive calls. Rule for the calls, unless noted: active = hit-call score of the fitted dose curve at least 0.9, where 1 is the maximum; inactive = score below 0.9.

The target in experiment [1] is Estrogen-related receptor gamma (Homo sapiens) (UniProt P62508). As to the kind of experiment: ATG_ERRg_TRANS: Attagene TRANS-FACTORIAL HepG2 Assay for human Estrogen-Related Receptor gamma (ERRg) (AID 2282977; active = hit-call score of the fitted dose curve at least 0.9, where 1 is the maximum;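 note: hits increase reporter signal over DMSO so potencies reflect activators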). Particulars: HepG2 Attagene TRANS reporter, ERRg transactivation. The procedure, abridged:
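HepG2 cells transiently transfected with multiplexed GAL4-UAS reporter units and chimeric NR-Gal4 constructs were exposed to test chemicals for 24 h. Reporter mRNA was measured by RT-PCR, 6-FAM primer extension, HpaI digestion and capillary electrophoresis; gain-of-signal versus DMSO.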

Experiment [2] addresses Oxysterols receptor LXR-alpha (Homo sapiens) (UniProt Q13133). Kind of experiment: ATG_LXRa_TRANS: Attagene TRANS-FACTORIAL HepG2 Assay for human Liver X Receptor alpha (LXRa) (AID 2282980; active = hit-call score of the fitted dose curve at least 0.9, where 1 is the maximum). The following applies: HepG2 Attagene TRANS reporter, LXRa transactivation. The method, boiled down: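 Transfect HepG2 with GAL4-UAS multiplex reporter constructs (TRANS format, chimeric receptor-GAL4); treat 24 h; extract RNA, reverse-transcribe, PCR-amplify, FAM-label, HpaI-digest; resolve fragments by capillary electrophoresis. Upward response vs DMSO.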

The target in experiment [3] is Oxysterols receptor LXR-beta (Homo sapiens) (UniProt P55055). As to the kind of experiment: ATG_LXRb_TRANS: Attagene TRANS-FACTORIAL HepG2 Assay for human Liver X Receptor beta (LXRb) (AID 2282981; active = hit-call score of the fitted dose curve at least 0.9, where 1 is the maximum). The following applies: HepG2 Attagene TRANS GAL4-LXRb reporter, mRNA. The method, boiled down:
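Gain-of-signal mRNA reporter endpoint, DMSO as negative control. Transiently transfected HepG2 cells carrying the NR-Gal4 chimera and GAL4-UAS reporter units were treated 24 h; transcripts quantified by RT-PCR and capillary electrophoresis fluorescence.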

Experiment [4] concerns the target Hepatocyte nuclear factor 4-alpha (Homo sapiens) (UniProt P41235). Kind of experiment: ATG_HNF4a_TRANS: Attagene TRANS-FACTORIAL HepG2 Assay for human Hepatocyte Nuclear Factor 4 alpha (HNF4a) (AID 2282982; active = hit-call score of the fitted dose curve at least 0.9, where 1 is the maximum). The following applies: HepG2 HNF4a transactivation reporter, mRNA readout. The procedure, abridged:
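Gain-of-signal mRNA induction, relative to DMSO vehicle, was read after 24 h compound treatment of HepG2 cells bearing transfected GAL4-UAS reporters. Detection used RT-PCR, 6-FAM primer extension and capillary electrophoresis.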

Experiment [5] is described as follows: ATG_M_06_TRANS: Attagene TRANS-FACTORIAL HepG2 Assay for M06 Transcription Factor (Internal Marker) (AID 2282983; active = hit-call score of the fitted dose curve at least 0.9, where 1 is the maximum). Particulars: HepG2 Attagene TRANS M06 internal marker reporter. The procedure, abridged: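 Transfect HepG2 with MRTUs → dose compounds 24 h → isolate RNA, oligo(dT) RT → PCR with reporter primers → 6-FAM primer extension → HpaI digest → CE fragment analysis. Positive direction vs DMSO.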

A short description of experiment [6]: ATG_M_32_TRANS: Attagene TRANS-FACTORIAL HepG2 Assay for M32 Transcription Factor (Internal Marker) (AID 2282984; active = hit-call score of the fitted dose curve at least 0.9, where 1 is the maximum;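 note: transcript level of a background control reporter unit measured by RT-PCR and capillary electrophoresis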). The following applies: HepG2 Attagene TRANS M32 internal marker reporter. The procedure, abridged: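 Capillary electrophoresis of 6-FAM-labelled reporter fragments gives the signal; data fitted for gain over DMSO negative control. Source: HepG2 cells bearing transient multiple reporter transcription units, 24 h exposure.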

Experiment [7] addresses Nuclear receptor subfamily 4 group A member 2 (Homo sapiens) (UniProt P43354). Kind of experiment: ATG_NURR1_TRANS: Attagene TRANS-FACTORIAL HepG2 Assay for human Nuclear Receptor Related Protein 1 (NURR1) (AID 2282985; active = hit-call score of the fitted dose curve at least 0.9, where 1 is the maximum). Particulars: HepG2 Attagene TRANS reporter, mRNA readout. The procedure, abridged: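 HepG2 / transient MRTU transfection / 24 h compound exposure / RT-PCR + CE fluorescence of reporter mRNA / gain-of-signal vs DMSO.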

The target in experiment [8] is Transcriptional activator Myb (Homo sapiens) (UniProt P10242). As to the kind of experiment: ATG_Myb_CIS: Attagene CIS-FACTORIAL HepG2 Assay for human Myeloblastosis (Myb) Proto-Oncogene Transcription Factor (AID 2282986). Particulars: HepG2 Attagene CIS-FACTORIAL Myb reporter transcription; actives raise or lower the signal. The procedure, abridged: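 Fluorescence signals from capillary electrophoresis of RT-PCR-amplified reporter cDNA give the read-out. Cells: HepG2 transfected with multiple cis-regulated reporter units. Exposure lasts 24 hours; DMSO defines baseline for gain or loss of signal.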
Chain of Transcriptional activator Myb (Homo sapiens) (P10242 whole entry, looked up): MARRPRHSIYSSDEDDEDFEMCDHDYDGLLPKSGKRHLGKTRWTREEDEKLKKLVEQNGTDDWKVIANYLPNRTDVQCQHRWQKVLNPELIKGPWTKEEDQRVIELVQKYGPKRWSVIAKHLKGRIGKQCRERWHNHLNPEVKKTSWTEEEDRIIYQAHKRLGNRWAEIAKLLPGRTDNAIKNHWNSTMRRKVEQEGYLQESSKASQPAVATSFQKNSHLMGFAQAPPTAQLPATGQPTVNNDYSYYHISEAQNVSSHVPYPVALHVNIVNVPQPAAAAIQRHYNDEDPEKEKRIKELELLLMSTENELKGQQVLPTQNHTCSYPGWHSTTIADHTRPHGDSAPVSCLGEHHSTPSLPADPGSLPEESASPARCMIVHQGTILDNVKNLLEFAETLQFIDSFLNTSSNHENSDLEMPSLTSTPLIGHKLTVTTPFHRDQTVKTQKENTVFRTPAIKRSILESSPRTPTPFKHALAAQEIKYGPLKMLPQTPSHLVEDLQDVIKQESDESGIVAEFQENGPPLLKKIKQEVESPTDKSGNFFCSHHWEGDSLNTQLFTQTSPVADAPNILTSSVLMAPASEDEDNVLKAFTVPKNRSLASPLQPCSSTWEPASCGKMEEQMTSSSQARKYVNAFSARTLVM

In experiment [9] the target is Nuclear respiratory factor 1 (Homo sapiens) (UniProt Q16656). Kind of experiment: ATG_NRF1_CIS: Attagene CIS-FACTORIAL HepG2 Assay for human Nuclear Respiratory Factor 1 (NRF1) Orphan Gene (AID 2282987). The following applies: HepG2 NRF1 cis-element reporter, Attagene multiplex; actives raise or lower the signal. The method, boiled down:
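Transcriptional reporter readout, one component of a 52-endpoint multiplexed HepG2 panel. Exposure 24 h; mRNA detected via RT-PCR and fluorescent capillary electrophoresis; fitting in both directions against DMSO.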

Experiment [10] in a line: ATG_NFI_CIS: Attagene CIS-FACTORIAL HepG2 Assay for human Nuclear Factor I (NFI) (AID 2282989). The following applies: HepG2 cis-regulatory reporter, NFI response element transcription; actives raise or lower the signal. The method, boiled down:
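Read-out: reporter mRNA via RT-PCR plus capillary electrophoresis with fluorescence detection. Transiently transfected HepG2 (endogenous TF activity on cis promoters), 24 h compound exposure; gain or loss of signal fitted against DMSO.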

In experiment [11] the target is Myc proto-oncogene protein (Homo sapiens) (UniProt P01106). As to the kind of experiment: ATG_Myc_CIS: Attagene CIS-FACTORIAL HepG2 Assay for human Myelocytomatosis (Myc) Proto-Oncogene Transcription Factor (AID 2282990). Particulars: HepG2, Attagene cis-reporter transcription factor activity; actives raise or lower the signal. The method, boiled down:
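Read-out: fluorescent reporter mRNA fragments resolved by capillary electrophoresis after RT-PCR. Human HepG2 liver cells carried transfected cis-element reporter units and were dosed for 24 h. Gain or loss of signal fitted relative to DMSO baseline.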

The nature of experiment [12]: ATG_NRF2_ARE_CIS: Attagene CIS-FACTORIAL HepG2 Assay for human Nuclear Factor Erythroid 2 Related Factor 2 (NFR2) response to Antioxidant Response Elements (ARE) (AID 2282992).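 For AC50: reporter mRNA level measured by RT-PCR and capillary electrophoresis fluorescence.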 Particulars: HepG2 Attagene ARE/NRF2 reporter, transcription factor activity; actives raise or lower the signal. The method, boiled down: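 Multiplexed reporter mRNA profiling in HepG2 after a 24 h chemical exposure. Curves fitted in both directions relative to DMSO negative control.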

Experiment [13] can be described thus: ATG_Oct_MLP_CIS: Attagene CIS-FACTORIAL HepG2 Assay for human Octamer-Binding Transcription Factor (Oct) (AID 2282993). Particulars: HepG2 Attagene cis-factorial Oct reporter, mRNA; actives raise or lower the signal. The procedure, abridged: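 Read-out: reporter mRNA via RT-PCR plus capillary electrophoresis of 6-FAM-labelled fragments. Transiently transfected HepG2, 24 h exposure, endogenous TF activity on cis elements. Gain or loss of signal fitted relative to DMSO.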

Experiment [14] deals with Bile acid receptor (Homo sapiens) (UniProt Q96RI1). As to the kind of experiment: ATG_FXR_TRANS: Attagene TRANS-FACTORIAL HepG2 Assay for Farnesoid X Receptor (FXR) (AID 2282979; active = hit-call score of the fitted dose curve at least 0.9, where 1 is the maximum;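 note: hits raise reporter mRNA above DMSO so AC50 marks FXR activation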). The following applies: HepG2 Attagene TRANS FXR-GAL4 reporter transcription. The procedure, abridged:
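Transient transfection of HepG2 with multiplexed GAL4-UAS reporter units; exogenous FXR-GAL4 chimera. Dose 24 h → TriZol RNA → oligo(dT) RT → PCR, 6-FAM primer extension, HpaI cut → CE. Gain vs DMSO.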

Experiment [15] can be described thus: ATG_NF_kB_CIS: Attagene CIS-FACTORIAL HepG2 Assay for human Nuclear Factor Kappa B (NF-kB) (AID 2282991). The following applies: HepG2 Attagene cis-factorial NF-kB reporter mRNA; actives raise or lower the signal. The procedure, abridged:
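HepG2, transient multi-reporter transfection, cis promoter elements (endogenous TFs). 24 h exposure. Total RNA → RT → PCR → 6-FAM label → HpaI → CE. Gain/loss vs DMSO.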

Experiment [16] can be described thus: BSK_3C_TissueFactor: BioMAP Diversity Plus: 3C Assay for Tissue Factor Biomarker Activity (AID 2282997). The following applies: BioMAP 3C HUVEC, tissue factor biomarker readout; actives raise or lower the signal. The method, boiled down:
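ELISA read-out of Tissue Factor levels on human umbilical vein endothelium collected 24 h after chemical dosing. Gain or loss of signal was fitted relative to DMSO.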

The nature of experiment [17]: BSK_3C_uPAR: BioMAP Diversity Plus: 3C Assay for Urokinase-type plasminogen activator receptor (uPAR) Biomarker Activity (AID 2282998). Particulars: BioMAP 3C HUVEC, uPAR biomarker ELISA; actives raise or lower the signal. The procedure, abridged: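 HUVEC primary cells; 24 h post-dose; uPAR by ELISA; gain or loss of signal fitted bidirectionally vs DMSO baseline.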
On the technique in general: An ELISA detects its analyte on a solid surface through an enzyme-linked reagent.

The nature of experiment [18]: BSK_3C_VCAM1: BioMAP Diversity Plus: 3C Assay for Vascular cell adhesion molecule 1 (VCAM1) Biomarker Activity (AID 2282999). Particulars: BioMAP 3C HUVEC, VCAM1 ELISA, cytokine-stimulated; actives raise or lower the signal. The method, boiled down: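 Human umbilical vein endothelial cells (3C system), biomarker read by ELISA 24 h after dosing; bidirectional fit against DMSO baseline. Cytotoxicity tracked by SRB total-protein staining in parallel cultures at biomarker time.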

Experiment [19] concerns the target Cellular tumor antigen p53 (Homo sapiens) (UniProt P04637). As to the kind of experiment: ATG_p53_CIS: Attagene CIS-FACTORIAL HepG2 Assay for human p53 Transcription Factor (AID 2282994). The following applies: HepG2 p53 cis-element reporter, Attagene mRNA; actives raise or lower the signal. The method, boiled down: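 Multiplexed reporter mRNA assay in human HepG2 liver cells; cis-regulated units report endogenous factor activity. Values come from bidirectional curve fitting against DMSO negative control after 24 h treatment.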

Experiment [20] concerns the target Glucocorticoid receptor (Homo sapiens) (UniProt P04150). Kind of experiment: ATG_GR_TRANS: Attagene TRANS-FACTORIAL HepG2 Assay for human Glucocorticoid Receptor (GR) (AID 2282978; active = hit-call score of the fitted dose curve at least 0.9, where 1 is the maximum;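 note: activators score as hits since higher reporter transcript over DMSO is fitted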). The following applies: HepG2 Attagene TRANS GR reporter, mRNA transcription. The procedure, abridged:
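Measurement of GAL4-UAS-driven reporter mRNA in human HepG2 liver cells 24 h post-dosing, using RT-PCR with fluorescent labelling and capillary electrophoresis; the transfected constructs report exogenous NR-GAL4 chimera activity, fitted upward against DMSO.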

Chain of Oxysterols receptor LXR-alpha (Homo sapiens) (Q13133 whole entry, looked up, the tested form may be a part): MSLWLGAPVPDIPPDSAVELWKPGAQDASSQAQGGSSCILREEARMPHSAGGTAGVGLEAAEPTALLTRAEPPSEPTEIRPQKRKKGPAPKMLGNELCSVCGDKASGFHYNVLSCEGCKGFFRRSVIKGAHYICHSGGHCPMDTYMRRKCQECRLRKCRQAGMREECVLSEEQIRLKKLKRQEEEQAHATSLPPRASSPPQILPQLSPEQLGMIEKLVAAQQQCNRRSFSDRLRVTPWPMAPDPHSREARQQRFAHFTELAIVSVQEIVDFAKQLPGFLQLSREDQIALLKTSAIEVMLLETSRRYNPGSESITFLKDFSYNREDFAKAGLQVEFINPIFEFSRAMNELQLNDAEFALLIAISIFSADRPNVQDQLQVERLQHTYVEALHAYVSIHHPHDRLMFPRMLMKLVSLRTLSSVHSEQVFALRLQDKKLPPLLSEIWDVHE
Chain of Nuclear receptor subfamily 4 group A member 2 (Homo sapiens) (P43354 whole entry, looked up): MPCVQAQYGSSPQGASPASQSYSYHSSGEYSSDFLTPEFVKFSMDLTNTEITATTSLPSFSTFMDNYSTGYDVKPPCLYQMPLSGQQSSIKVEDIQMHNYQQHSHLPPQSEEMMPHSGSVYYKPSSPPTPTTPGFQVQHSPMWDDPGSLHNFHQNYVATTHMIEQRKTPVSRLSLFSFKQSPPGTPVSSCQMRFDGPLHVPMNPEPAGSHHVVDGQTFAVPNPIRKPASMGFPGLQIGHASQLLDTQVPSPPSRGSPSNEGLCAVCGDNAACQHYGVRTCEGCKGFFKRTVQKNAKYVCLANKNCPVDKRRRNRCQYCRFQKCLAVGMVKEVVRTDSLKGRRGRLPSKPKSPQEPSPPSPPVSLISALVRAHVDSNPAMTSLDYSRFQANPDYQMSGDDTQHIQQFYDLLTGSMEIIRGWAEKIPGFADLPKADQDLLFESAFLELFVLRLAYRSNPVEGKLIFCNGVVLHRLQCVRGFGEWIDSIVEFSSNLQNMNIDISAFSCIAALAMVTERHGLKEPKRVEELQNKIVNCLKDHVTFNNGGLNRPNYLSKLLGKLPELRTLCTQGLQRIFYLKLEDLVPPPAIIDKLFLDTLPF
Chain of Oxysterols receptor LXR-beta (Homo sapiens) (P55055 whole entry, looked up, the tested form may be a part): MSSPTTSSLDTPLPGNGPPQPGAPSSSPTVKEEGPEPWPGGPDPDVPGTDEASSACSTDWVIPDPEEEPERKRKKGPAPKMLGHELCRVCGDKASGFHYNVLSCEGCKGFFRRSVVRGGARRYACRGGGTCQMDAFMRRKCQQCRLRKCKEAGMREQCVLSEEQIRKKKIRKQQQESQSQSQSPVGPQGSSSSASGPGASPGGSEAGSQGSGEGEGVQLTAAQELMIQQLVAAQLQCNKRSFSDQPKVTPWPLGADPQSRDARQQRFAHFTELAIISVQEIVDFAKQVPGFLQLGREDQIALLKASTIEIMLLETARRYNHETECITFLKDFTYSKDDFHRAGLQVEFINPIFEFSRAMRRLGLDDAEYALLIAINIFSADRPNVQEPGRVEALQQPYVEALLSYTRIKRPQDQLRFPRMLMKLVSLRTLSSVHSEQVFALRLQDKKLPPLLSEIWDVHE
Chain of Nuclear respiratory factor 1 (Homo sapiens) (Q16656 whole entry, looked up): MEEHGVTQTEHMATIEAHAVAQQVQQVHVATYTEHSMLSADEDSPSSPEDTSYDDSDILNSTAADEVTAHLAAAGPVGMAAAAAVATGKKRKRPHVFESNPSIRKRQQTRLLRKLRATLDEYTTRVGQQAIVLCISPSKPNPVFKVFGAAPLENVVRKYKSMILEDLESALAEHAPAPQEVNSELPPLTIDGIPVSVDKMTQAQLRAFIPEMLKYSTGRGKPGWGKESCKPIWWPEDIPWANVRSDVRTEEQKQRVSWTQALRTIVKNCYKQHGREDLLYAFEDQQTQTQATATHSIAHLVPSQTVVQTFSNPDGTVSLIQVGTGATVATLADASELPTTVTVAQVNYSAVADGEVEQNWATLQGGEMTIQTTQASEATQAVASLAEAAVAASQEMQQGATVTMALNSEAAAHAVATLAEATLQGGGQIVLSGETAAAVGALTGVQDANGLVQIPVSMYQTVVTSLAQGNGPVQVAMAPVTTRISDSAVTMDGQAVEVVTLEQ
Chain of Estrogen-related receptor gamma (Homo sapiens) (P62508 whole entry, looked up, the tested form may be a part): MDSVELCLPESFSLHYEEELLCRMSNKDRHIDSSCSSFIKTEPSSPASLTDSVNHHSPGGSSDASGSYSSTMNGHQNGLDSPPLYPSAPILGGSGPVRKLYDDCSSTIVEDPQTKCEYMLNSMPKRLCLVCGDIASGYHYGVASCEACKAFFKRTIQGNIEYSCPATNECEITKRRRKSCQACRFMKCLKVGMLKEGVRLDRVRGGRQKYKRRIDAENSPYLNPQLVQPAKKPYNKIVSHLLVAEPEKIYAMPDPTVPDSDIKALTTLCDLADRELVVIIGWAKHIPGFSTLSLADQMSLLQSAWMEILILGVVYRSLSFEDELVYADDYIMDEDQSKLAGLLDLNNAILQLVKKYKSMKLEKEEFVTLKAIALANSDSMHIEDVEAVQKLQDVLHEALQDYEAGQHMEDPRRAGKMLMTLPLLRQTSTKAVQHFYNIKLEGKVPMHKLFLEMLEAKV
Chain of Myc proto-oncogene protein (Homo sapiens) (P01106 whole entry, looked up, the tested form may be a part): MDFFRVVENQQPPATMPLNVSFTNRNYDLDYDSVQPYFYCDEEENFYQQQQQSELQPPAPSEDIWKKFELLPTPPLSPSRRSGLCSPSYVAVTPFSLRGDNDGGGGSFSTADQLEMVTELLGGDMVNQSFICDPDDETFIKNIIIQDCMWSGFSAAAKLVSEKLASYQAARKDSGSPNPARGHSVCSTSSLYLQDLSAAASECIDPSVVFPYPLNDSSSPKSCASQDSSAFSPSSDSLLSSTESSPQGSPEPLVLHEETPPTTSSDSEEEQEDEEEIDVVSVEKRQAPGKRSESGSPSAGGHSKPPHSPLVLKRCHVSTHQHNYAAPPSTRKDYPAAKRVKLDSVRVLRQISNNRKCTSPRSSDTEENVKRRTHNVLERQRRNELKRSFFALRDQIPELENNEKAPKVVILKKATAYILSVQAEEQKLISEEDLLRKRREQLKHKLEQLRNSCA
Chain of Cellular tumor antigen p53 (Homo sapiens) (P04637 whole entry, looked up): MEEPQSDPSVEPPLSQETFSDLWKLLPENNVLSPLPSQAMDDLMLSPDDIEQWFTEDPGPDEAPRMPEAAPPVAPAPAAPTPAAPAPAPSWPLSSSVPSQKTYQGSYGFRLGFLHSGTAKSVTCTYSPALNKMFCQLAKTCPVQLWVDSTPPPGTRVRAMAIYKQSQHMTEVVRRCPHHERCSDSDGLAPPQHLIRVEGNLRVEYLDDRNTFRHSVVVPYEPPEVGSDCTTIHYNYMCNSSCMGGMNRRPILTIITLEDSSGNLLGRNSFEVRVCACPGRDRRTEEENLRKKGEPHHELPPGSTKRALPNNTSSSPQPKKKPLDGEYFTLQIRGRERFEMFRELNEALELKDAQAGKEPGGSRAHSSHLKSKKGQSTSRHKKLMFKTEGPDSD
Chain of Hepatocyte nuclear factor 4-alpha (Homo sapiens) (P41235 whole entry, looked up, the tested form may be a part): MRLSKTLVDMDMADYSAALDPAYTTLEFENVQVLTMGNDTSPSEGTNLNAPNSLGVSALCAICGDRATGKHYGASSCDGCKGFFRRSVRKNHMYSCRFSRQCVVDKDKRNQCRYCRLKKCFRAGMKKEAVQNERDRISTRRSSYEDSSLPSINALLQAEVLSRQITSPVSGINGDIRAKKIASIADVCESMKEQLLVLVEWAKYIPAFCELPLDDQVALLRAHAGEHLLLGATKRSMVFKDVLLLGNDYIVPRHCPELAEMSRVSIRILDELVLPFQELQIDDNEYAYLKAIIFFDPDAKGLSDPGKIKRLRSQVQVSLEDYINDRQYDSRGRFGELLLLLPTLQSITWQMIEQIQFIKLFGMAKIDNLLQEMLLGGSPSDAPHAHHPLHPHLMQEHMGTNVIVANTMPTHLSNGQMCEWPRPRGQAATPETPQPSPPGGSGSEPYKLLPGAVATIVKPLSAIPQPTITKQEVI
Chain of Bile acid receptor (Homo sapiens) (Q96RI1 whole entry, looked up, the tested form may be a part): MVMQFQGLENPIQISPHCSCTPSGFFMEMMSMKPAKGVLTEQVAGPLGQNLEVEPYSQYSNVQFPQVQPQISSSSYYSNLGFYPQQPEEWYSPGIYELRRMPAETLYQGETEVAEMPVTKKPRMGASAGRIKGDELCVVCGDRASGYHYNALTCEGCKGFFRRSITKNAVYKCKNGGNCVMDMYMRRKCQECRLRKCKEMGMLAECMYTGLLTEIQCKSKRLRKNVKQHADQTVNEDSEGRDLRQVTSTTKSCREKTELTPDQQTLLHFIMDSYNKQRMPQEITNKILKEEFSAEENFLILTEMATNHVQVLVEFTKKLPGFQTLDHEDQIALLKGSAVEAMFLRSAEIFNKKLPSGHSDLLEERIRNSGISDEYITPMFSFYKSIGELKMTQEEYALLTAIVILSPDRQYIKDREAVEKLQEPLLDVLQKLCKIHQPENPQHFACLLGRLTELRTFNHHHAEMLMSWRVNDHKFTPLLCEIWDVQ

Turning to `COC(=O)C(C)Oc1ccc(Oc2ncc(C(F)(F)F)cc2Cl)cc1` (configuration not stated), the molecule was classed as inactive in [1], in [2], in experiment [3], in experiment [4], in experiment [5] and in experiment [6]. Further, the molecule was classed as inactive in experiment [7], in [8], in [10], in [11], in [12] and in [13]. Besides, the AC50 in experiment [9] was 137 µM (active).

In the case of `C=C1CC/C=C(\C)CC[C@@H]2[C@@H]1CC2(C)C`, the outcome in experiment [1], in [14], in experiment [5], in experiment [6], in [7] and in experiment [8] was inactive. Further, the call in experiment [9], in experiment [10], in [11], in experiment [15] and in [13] was inactive. For the same molecule, the AC50 in experiment [12] is 100 µM (active); in [16], 16.8 µM (active); in [17], 33.9 µM (active); in experiment [18], 30.1 µM (active).

Turning to `CCCCCCCC(=O)N(C)C`, the call in experiment [1], in experiment [2], in experiment [3], in [6], in experiment [7] and in experiment [8] was inactive. Further, the molecule was classed as inactive in experiment [9], in experiment [10], in [11], in [12], in experiment [13] and in experiment [19].

Take `N#CCCCC(C#N)CCC#N` (configuration not stated): the molecule was called inactive in experiment [1], in [2], in [3], in [5], in [7] and in [8]. The molecule was classed as inactive in experiment [9], in [10], in experiment [11], in experiment [12], in experiment [13] and in experiment [19].

In the case of `C=COCC1CCC(COC=C)CC1` (configuration not stated), the outcome in experiment [1], in [20], in experiment [6], in [7], in [8] and in experiment [9] was inactive. For the same molecule, the molecule was called inactive in experiment [10], in experiment [11] and in [13]. Moreover, the AC50 in [12] is 179 µM (active).

As a reminder, the AC50 is the concentration at which the activity in the assay is half-maximal.
